In PubChem BioAssay (NCI):
This is part of a sample that, as a whole, favours compounds with a hit. Of some 83,000 tested, about 20% had one in any assay.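 48-hour exposure, single concentration, 96-well plates; percent growth endpoint where 0 means no net growth. Active: below 10.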 Calls of active or inactive are those of the source.

Key:
Assay in all cases: NCI-60 one-dose screen, 48 h (100 = growth as untreated, 0 = no growth, -100 = all killed)
Conditions in all cases: 10 µM unless noted
[1] = tested on: SR leukemia
[2] = tested on: RPMI-8226 leukemia
[3] = tested on: OVCAR-8 ovarian
[4] = tested on: OVCAR-5 ovarian
[5] = tested on: SK-OV-3 ovarian
[6] = tested on: IGROV1 ovarian
[7] = tested on: OVCAR-3 ovarian
[8] = tested on: HS 578T breast
[9] = tested on: NCI/ADR-RES ovarian
[10] = tested on: T-47D breast
[11] = tested on: BT-549 breast
[12] = tested on: MDA-MB-435 melanoma
[13] = tested on: SW-620 colon
[14] = tested on: MCF7 breast
[15] = tested on: HCT-116 colon
[16] = tested on: HCC-2998 colon
[17] = tested on: KM12 colon

Measured: growth

O=C(N/N=C/c1cccnc1)c1ccccc1Nc1cccc(C(F)(F)F)c1
active: [1] -15.3%
inactive: [2] 71.1% | [3] 83.1% | [4] 96.4% | [5] 80.3% | [6] 91.4% | [7] 75.4% | [8] 100% | [9] 79% | [10] 61.9% | [11] 80.7% | [12] 26.2% | [13] 84.1% | [14] 91.8% | [15] 85.9% | [16] 101% | [17] 88.2%

CS(=O)(=O)c1ccc(-c2cc3c(oc2=O)-c2ccccc2OC3O)cc1 (centres undefined)
inactive: [1] 103% | [2] 90.6% | [3] 95.9% | [4] 98.2% | [5] 92.8% | [6] 102% | [7] 88.2% | [8] 88.5% | [9] 105% | [10] 90.4% | [11] 107% | [12] 111% | [13] 97.8% | [14] 84.8% | [15] 95.9% | [16] 97.5% | [17] 95.1%

COc1cc(C(=O)/C=C/c2c(C)n([O-])c3ccc(Cl)cc3[n+]2=O)cc(OC)c1OC
inactive: [3] 23% | [4] 86.6% | [5] 87.3% | [7] 23.2% | [8] 86.3% | [9] 39% | [10] 29.8% | [11] 64.7% | [12] 49.4% | [13] 24.2% | [14] 30.4% | [15] 15.4% | [16] 100% | [17] 73.1%
active: [1] -5.8% | [2] -35.2% | [6] -30.3%

O=C(N/N=C/c1ccncc1)c1ccccc1Nc1cccc(C(F)(F)F)c1
inactive: [2] 52.3% | [3] 79.1% | [4] 89.5% | [5] 86.4% | [6] 86.8% | [7] 64.7% | [8] 103% | [9] 70.7% | [11] 69.3% | [12] 112% | [13] 95.7% | [14] 104% | [15] 69.2% | [16] 77.8% | [17] 77.8%
active: [1] 4.74%

CCOC(=O)C1CC(=O)c2cc(OC)c(OC)cc2C1 (centres undefined)
inactive: [1] 89.6% | [2] 82.3% | [3] 103% | [4] 101% | [5] 106% | [7] 110% | [8] 112% | [9] 98.5% | [10] 115% | [11] 123% | [12] 114% | [13] 111% | [14] 95.7% | [15] 95.5% | [16] 101% | [17] 103%

C#CC(=O)Nc1cccc2c1cc(C)n2-c1nc2c(c(NCc3ccccc3)n1)CCCC2
active: [1] -32.2% | [2] -22.3% | [3] -14% | [4] -16% | [5] -94.4% | [6] -28.1% | [7] -9.24% | [8] -7.53% | [9] 6.91% | [10] -41.4% | [11] -47.3% | [12] -81.4% | [13] -59.3% | [14] -39.8% | [15] -70.3% | [16] -89.9% | [17] -27.6%

COc1cc(C2NC(c3cc(OC)c(OC)c(OC)c3)C(C#N)(C#N)C2(C#N)C#N)cc(OC)c1OC (centres undefined)
inactive: [1] 118% | [2] 102% | [3] 106% | [4] 96.4% | [5] 102% | [6] 106% | [7] 110% | [8] 89.2% | [9] 97.8% | [10] 96.4% | [11] 101% | [12] 101% | [13] 95.8% | [14] 95.5% | [15] 91.1% | [16] 98.7% | [17] 99.5%

O=S(=O)(O)c1cc(O)c2c(N=Nc3ccc(Nc4ccccc4)c4c(S(=O)(=O)O)cccc34)cc(S(=O)(=O)O)cc2c1
inactive: [1] 111% | [2] 109% | [3] 97% | [4] 105% | [5] 104% | [7] 107% | [8] 101% | [9] 102% | [10] 100% | [11] 100% | [12] 115% | [13] 103% | [14] 105% | [15] 105% | [16] 102% | [17] 101%

CCCCCCC/C=C/[C@H]1O[C@]2(O)C(=O)C=C3C[C@@H](O[C@@H]4O[C@H](CO)[C@@H](O)C(O)[C@@H]4O)C[C@@H]3[C@H]2C=C1C (some centres undefined)
inactive: [4] 12% | [5] 57.6% | [8] 29.1% | [16] 32.8% | [17] 15.5%
active: [1] -26.4% | [2] -23.6% | [3] -20.5% | [6] -7.08% | [7] -75.4% | [9] -6.45% | [10] -9.2% | [11] -18.6% | [12] -19.9% | [13] -28.5% | [14] 8.66% | [15] -45.9%

COc1ccc(C(=O)/C=C/c2ccc(OCc3ccccc3)c(OC)c2)cc1OC
inactive: [1] 11.2% | [3] 17.4% | [4] 107% | [5] 91% | [6] 84.3% | [7] 10.3% | [8] 94.7% | [9] 36.4% | [11] 51.8% | [12] 61% | [13] 12.9% | [14] 22.5% | [15] 18.2% | [17] 36.5%
active: [2] -3.1%

CCCCCCCCN1C(=O)/C(=c2\sc3n(c2=O)C2C(NN=3)N(CC)C(=O)N2CC)c2ccccc21 (centres undefined)
inactive: [1] 77.5% | [2] 105% | [3] 85.7% | [4] 81.6% | [5] 90.6% | [6] 86.5% | [7] 98.6% | [8] 40.4% | [9] 82.2% | [11] 86.9% | [12] 57.3% | [13] 86.8% | [14] 85.2% | [15] 63.2% | [16] 103% | [17] 89.9%

COc1ccccc1OCC(=O)N1CCCCCC1
inactive: [1] 95.1% | [2] 101% | [3] 97.2% | [4] 94.8% | [5] 109% | [6] 104% | [7] 116% | [8] 107% | [9] 103% | [10] 103% | [11] 129% | [12] 101% | [13] 100% | [14] 92.8% | [15] 123% | [16] 108% | [17] 97.3%

C[C@]12C[C@H]1CC[C@]1(C)[C@@H]2CC[C@@]23C[C@H](CC[C@H]21)[C@@](O)(CO)C3
inactive: [1] 63.3% | [2] 95% | [3] 102% | [4] 92.9% | [5] 113% | [6] 104% | [7] 111% | [8] 99.6% | [9] 97.7% | [10] 90.7% | [11] 77% | [12] 59.1% | [13] 109% | [14] 97.8% | [16] 103% | [17] 96.5%
active: [15] -71.4%

CC(=O)[C@@H]1CC[C@]2(C(=O)n3ccnc3)CC[C@]3(C)[C@H](CC[C@@H]4[C@@]5(C)Cc6c([nH]c7ccccc67)C(C)(C)[C@@H]5CC[C@]43C)[C@@H]12
inactive: [1] 77.7% | [2] 72.7% | [3] 90.7% | [4] 105% | [5] 98.3% | [6] 42.6% | [7] 79.5% | [8] 87.1% | [9] 90% | [11] 99.1% | [12] 101% | [13] 90.8% | [14] 71.9% | [15] 83.9% | [16] 109% | [17] 84.2%

COc1ccc(/C=C2\COc3ccc(-c4ccccc4)cc3C2=O)cc1O
active: [1] -10.8% | [2] -21.6% | [6] 7.03% | [7] 2.7% | [8] -1.69% | [10] 6.79% | [11] 2.18% | [12] 5.12% | [13] 6.95% | [14] 0.878% | [15] -5.06% | [17] 2.07%
inactive: [3] 13.1% | [4] 53.7% | [5] 57.6% | [9] 22.6% | [16] 43.1%

CC(c1ccccc1)n1ccnc1CO (centres undefined)
inactive: [1] 104% | [2] 95.6% | [3] 112% | [4] 104% | [5] 96.8% | [6] 94.2% | [7] 115% | [8] 92.1% | [9] 99.8% | [10] 104% | [11] 113% | [12] 98.4% | [13] 97.8% | [14] 97.3% | [15] 104% | [16] 90.6% | [17] 109%

COc1ccc(C(=O)c2cc(C)c(OC)c(C)c2)c(OC)c1O
inactive: [1] 18.8% | [2] 25.9% | [3] 11.3% | [4] 46.9% | [6] 25.9% | [8] 18.1% | [10] 40.2% | [13] 22% | [14] 16.1% | [16] 16.8%
active: [5] -10.5% | [7] -15.8% | [9] 1.87% | [11] 8.49% | [12] -40.3% | [15] 1.83% | [17] 7.53%

FCc1nc2nc(Cl)c(Cl)nc2[nH]1
inactive: [1] 95.9% | [2] 97% | [3] 102% | [4] 93.3% | [5] 97.1% | [6] 108% | [7] 108% | [8] 101% | [9] 107% | [10] 101% | [11] 104% | [12] 107% | [13] 103% | [14] 96.5% | [15] 101% | [16] 104% | [17] 104%
